Assay outcomes deposited in PubChem by The Scripps Research Institute Molecular Screening Center.
Fam108B counter = mouse Fam108B serine hydrolase inhibitors, primary screen, counter-screen for RBBP9 inhibitor project, biochemical, fluorescence polarization | AID 1947, 2009 | recombinant Fam108B, FP-Rh probe fluorescence polarization | inhibition, % at 9.51 µM | 0.33% of 300,000 active;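 active means inhibition above the screen mean inhibition plus 3 SD, computed separately per campaign, cut at about 18% in these data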;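 further: inhibitors lower polarization as less probe binds the enzyme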
PME-1 primary = PME-1 inhibitors via competitive probe labeling, primary screen, biochemical, fluorescence polarization, FP-Rh probe, HTS; recombinant PME-1; inhibition, % at 5.9 µM; 0.53% of 320,000 active; AID 2130, 2009;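 active means inhibition above the campaign mean of all compounds plus 3 SD, cut at about 26% in these data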;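 further: competitive labeling of PME-1 active site by serine hydrolase directed probe; 0% = PME-1 with DMSO and 100% = wells lacking PME-1 enzyme; inhibitors block probe labeling so polarization falls and inhibition rises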
PREPL inhibitor = PREPL enzyme inhibitors, primary screen, biochemical, fluorescence polarization; Prolyl endopeptidase-like (Homo sapiens), Q4J6C6; recombinant PREPL, fluorescence polarization activity-based probe; inhibition, % at 5.96 µM; 0.68% of 320,000 active; AID 2751, 2010; in the data active means inhibition above about 43%;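 further: 0% = enzyme with DMSO and 100% = wells lacking enzyme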
Target sequence (Q4J6C6 whole entry, looked up): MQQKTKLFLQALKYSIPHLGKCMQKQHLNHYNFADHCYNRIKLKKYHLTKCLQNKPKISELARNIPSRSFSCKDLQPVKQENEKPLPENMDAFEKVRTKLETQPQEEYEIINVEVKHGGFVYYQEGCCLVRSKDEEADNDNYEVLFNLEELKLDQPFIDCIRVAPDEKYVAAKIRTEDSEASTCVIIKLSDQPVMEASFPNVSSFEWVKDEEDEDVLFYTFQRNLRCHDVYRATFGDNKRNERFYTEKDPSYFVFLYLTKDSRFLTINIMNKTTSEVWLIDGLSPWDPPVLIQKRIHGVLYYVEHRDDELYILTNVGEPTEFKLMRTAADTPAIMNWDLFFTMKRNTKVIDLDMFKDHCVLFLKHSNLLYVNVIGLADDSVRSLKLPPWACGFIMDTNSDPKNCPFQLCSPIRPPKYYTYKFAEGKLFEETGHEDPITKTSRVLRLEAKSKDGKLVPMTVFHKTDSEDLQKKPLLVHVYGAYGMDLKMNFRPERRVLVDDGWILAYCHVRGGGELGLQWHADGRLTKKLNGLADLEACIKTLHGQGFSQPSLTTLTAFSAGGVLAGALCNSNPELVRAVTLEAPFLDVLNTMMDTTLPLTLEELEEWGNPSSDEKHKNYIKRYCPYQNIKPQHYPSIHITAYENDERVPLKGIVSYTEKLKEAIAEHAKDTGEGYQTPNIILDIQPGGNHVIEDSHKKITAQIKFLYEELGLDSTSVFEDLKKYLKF
LYPLA2 inh = LYPLA2 inhibitors, primary screen, counter-screen for PME1 inhibitor project, biochemical, fluorescence polarization, FP-Rh probe ABPP; recombinant LYPLA2; inhibition, % at 5.9 µM; 0.38% of 320,000 active; AID 2177, 2009;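 active means inhibition above the screen-wide mean plus 3 SD, limit set per campaign, cut at about 26% in these data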;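 further: 0% = LYPLA2 with DMSO and 100% = wells lacking LYPLA2 enzyme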
LYPLA1 counter = LYPLA1 inhibitors, primary screen, counter-screen for PME1 inhibitor project, biochemical, fluorescence polarization, FP-Rh probe ABPP. Acyl-protein thioesterase 1 (Homo sapiens), O75608. recombinant LYPLA1. inhibition, % at 5.9 µM. 0.16% of 320,000 active. AID 2174, 2009;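 active means inhibition above the mean of all tested compounds plus 3 SD, set per campaign, cut at about 14% in these data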;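 further: inhibitors block serine hydrolase probe labeling of LYPLA1 so polarization falls; 0% = enzyme with DMSO and 100% = wells lacking LYPLA1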
Fam108b confirm = mouse Fam108b serine hydrolase inhibitors, confirmation, counter-screen for RBBP9 inhibitor project, biochemical, fluorescence polarization, triplicate; shares compounds with Fam108B counter; recombinant Fam108b, FP-Rh probe fluorescence polarization; inhibition, % at 9.51 µM; 44% of 930 active; AID 1978, 2009;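 active means inhibition above a limit from the primary screen, the mean over all compounds plus 3 SD, cut at about 19% in these data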;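 further: 0% = median of active Fam108b wells and 100% = catalytically dead S170A mutant; inhibitors free the probe so polarization falls as inhibition rises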
Fam108b inh = inhibition of mouse Fam108b by HTS hits, late-stage follow-up, biochemical, gel-based ABPP, soluble recombinant form; shares compounds with Fam108B counter; inhibition, % at 20 µM; 44% of 260 active; fluorophosphonate probe; in the data active means inhibition above about 40%
An asterisk follows results filed as active; . = not tested or not shown. Compounds with a hit are over-represented: about 1.3% of the library has one in this group of screens.

SMILES	Fam108B counter	PME-1 primary	PREPL inhibitor	LYPLA2 inh	LYPLA1 counter	Fam108b confirm	others
COc1ccc(OC)c2[nH]c(C(=O)N/N=C/c3ccccc3O)cc12	53.2*	59.7*	43.0	-0.5	-6.6	20.8*
O=c1cc(CSc2ccc(Cl)cc2)[nH]c2[nH]n(-c3ccccc3)c(=O)c12	19.4*	9.9	37.3	7.5	-3.5	-1.7
CCOC(=O)C1=C(SCC)c2cc3c(n2C1=O)CCCC3	22.5*	8.0	11.9	0.5	1.8	13.8
O=C1C(Nc2cccc(O)c2)=C(N2CCCCC2)C(=O)c2ccccc21	19.6*	12.6	27.4	8.0	6.4	20.5*
O=[N+]([O-])c1cc(/C=N/O)ccc1Oc1cccc(Cl)c1	-2.5	14.2	-3.0	8.2	-5.4	.
CCOC(=O)c1ccc(N2C(=O)c3n[nH]c(C)c3C2c2ccc(OC)cc2)cc1 (configuration not stated)	-1.1	1.9	-17.0	4.7	11.4	.
O=C(Nc1ccc(-c2csc(Nc3ccc(Cl)cc3)n2)cc1)c1cccc(C(F)(F)F)c1	49.7*	26.4*	17.6	6.1	-10.9	67.7*	Fam108b inh=95.0*
O=S(=O)(c1ccc(NC(=S)N/N=C/c2ccc(O)c(O)c2)cc1)N1CCOCC1	1.8	15.5	33.2	4.1	-18.1	.
COC(=O)c1ccc(NC(=O)CCC(=O)c2ccc(F)cc2)cc1	-1.0	-4.1	-4.4	0.4	1.2	.
CCCc1cc(SCC(=O)Nc2c(C)n(C)n(-c3ccccc3)c2=O)n2c(nc3ccccc32)c1C#N	24.0*	-8.0	-9.9	-0.1	-3.0	22.6*
O=C1CCN(Cc2ccc(O)cc2)CCN1CCO	-1.2	-1.2	4.5	3.5	1.7	.
Cc1cc(C)cc(N=Cc2[nH]c3ccc(Br)c(Cl)c3c2O)c1	-2.2	0.1	3.8	-18.0	-8.5	.
CC(=O)NCCn1ccc2ccccc21	22.0*	-5.9	2.6	-9.1	-0.6	4.8
Cc1cc(NC(=O)COC(=O)CNS(=O)(=O)c2c(F)cc(F)cc2Br)no1	.	.	-4.3	.	.	.
O=C(C1=C[C@H](c2ccc(Br)cc2)C[C@H](OCCCCO)O1)N1CCN(Cc2ccc3c(c2)OCO3)CC1	-2.2	4.5	34.0	7.4	-4.6	.
CC(=O)N1CCN(c2ccc(NC(=O)c3ccc(C)cc3)cc2)CC1	11.9	-0.4	21.1	5.0	0.0	.
Cc1cc(C(=O)N/N=C/c2cc(N=Nc3ccccc3)ccc2O)n[nH]1	20.2*	6.7	13.2	5.2	-9.4	11.1
COCCn1cnc2c1c(=O)n(CC(=O)OCC#N)c(=O)n2Cc1ccccc1	0.3	-0.6	4.0	2.1	-2.0	.
Cn1c2ccccc2c2cc(C=NNC(=O)c3cc(O)ccc3O)ccc21	.	.	.	.	.	.	Fam108b inh=85.0*
COc1ccc(S(=O)(=O)/N=C2\C=C(Nc3ccc(O)cc3)C(=O)c3ccccc32)cc1	28.1*	36.2*	25.2	-8.0	-9.7	37.1*	Fam108b inh=65.0*
CCCCn1c(N)c(N(CCOC)C(=O)CSCc2ccccc2C)c(=O)[nH]c1=O	27.0*	-1.7	2.1	0.2	1.7	0.5
CCOC(=O)c1nc(NNC(=O)c2ccc([N+](=O)[O-])cc2)sc1C	0.9	0.7	6.2	3.2	7.9	.
O=C(NCC(=O)N(c1cccc(F)c1)C(C(=O)NC1CCCC1)c1cccnc1)c1cccs1 (configuration not stated)	-3.5	-2.4	0.8	3.4	4.5	.
Cc1ccc(C(=O)O)cc1N1C(=O)c2cccc3c([N+](=O)[O-])ccc(c23)C1=O	27.0*	31.7*	10.9	6.9	1.5	22.9*
CCCCNC(=O)c1sc(=S)n2c1[nH]c(=O)c1ccccc12	26.8*	16.7	16.6	6.7	5.2	32.4*	Fam108b inh=25.0
SMILES	Fam108B counter	PME-1 primary	PREPL inhibitor	LYPLA2 inh	LYPLA1 counter	Fam108b confirm	others
NS(=O)(=O)c1ccc(Nc2nc(-c3ccc(F)cc3)cs2)cc1	3.0	7.0	13.2	-4.8	-3.9	.
Cc1cccnc1Nc1nc(-c2ccc(O)cc2O)cs1	18.3*	22.9	5.7	-4.8	0.3	10.2
Cn1c(=N)n(CC(=O)c2ccc(Cl)c(Cl)c2)c2ccccc21	20.7*	19.1	42.1	11.6	5.2	5.8
COc1cc(/C=N/NC(=O)c2cc3ccccc3[nH]2)ccc1O	20.4*	36.0*	39.1	1.4	-6.0	18.7*
COc1ccc(-n2nc(C(=O)NCC(=O)N3CCOCC3)c3ccccc3c2=O)cc1OC	-4.7	1.1	3.0	5.7	5.9	.
C/C(=N\Nc1nc2ccccc2[nH]1)c1ccc2c(c1)OCCO2	7.0	-31.2	18.4	1.9	2.3	.
COc1ccc(N=Nc2nc3cc(Br)c(Br)cc3n2C)c(OC)c1	31.3*	61.3*	35.4	9.6	3.8	12.0
CC1C(=O)N2CCCc3cc(NC(=O)C(=O)NCCCc4ccccc4)cc1c32 (configuration not stated)	8.3	-1.2	21.1	-0.4	-1.3	.
O=C(CSc1nnc(-c2ccccc2Cl)o1)Nc1ccccn1	-1.3	8.2	-4.9	1.5	0.8	.
O=C(NC(=S)NNC(=O)c1ccccc1O)c1cccc([N+](=O)[O-])c1	19.3*	4.7	12.8	-3.4	-3.4	10.1
CC(=O)c1cc(O)c2ccccc2c1O	31.2*	39.2*	9.6	0.6	6.3	17.6
Cc1ccc(N=Nc2ccc3ccccc3c2O)cc1	28.5*	-4.7	-2.1	-0.2	3.6	8.6
O=C(CCCSc1ccccc1)Nc1nc(-c2ccccn2)cs1	-0.9	1.1	4.2	-0.9	-2.8	.
CCN(CC)CCNC(=O)c1cn(CC)c2cc(N3CCN(C)CC3)c(F)cc2c1=O	-7.1	-1.4	0.8	2.9	-0.4	.
COc1ccc(CN=Cc2[nH]c3ccc(Br)c(Cl)c3c2O)cc1	18.8*	13.9	14.0	4.1	-3.9	11.9
O=C(Nc1cccc(-c2csc(Nc3cccc(C(F)(F)F)c3)n2)c1)c1cc([N+](=O)[O-])cc(C(F)(F)F)c1	18.6*	2.4	-2.1	-10.1	-6.8	2.4
COc1ccc(-n2nc3c(N4CCC(C(=O)NCc5ccco5)CC4)nnc(C)c3c2C)cc1	1.6	-7.6	23.2	2.9	-1.4	.
O=C(C1=C[C@@H](c2ccccc2)C[C@@H](OCc2ccc(CO)cc2)O1)N1CCOCC1	-1.8	1.8	28.8	-3.6	0.2	.
CCc1ccc(-c2nnn(CC(=O)N(C3CCCC3)C3CCS(=O)(=O)C3)n2)cc1 (configuration not stated)	.	4.5	7.5	7.2	-0.6	.
